Data: PubChem BioAssay AID1159580 (chemical genetic matrix, 2015)
“And” between values parts separate entries of the source, which are not always exact repeats. Identical values can stand only once. The campaign covered roughly 5,500 compounds. About 2,000 (36%) were called active. Not shown: some 18% with an inconclusive outcome. No stated cut-off is given here; in the data, active means normalized growth mostly below about 0.91 (no sharp cut-off); inconclusive means no clear call, values can overlap the other calls; inactive means mostly above about 0.92. The list shows a part of the results.

Test: chemical genetic growth profiling, strain panel (AID 1159580);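 further: tested at 20 µM; growth read once vehicle control cultures reached saturation at 30 °C; 1 = growth at the plate median or of vehicle wells; lower values mean less growth of the strain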
Settings: S. cerevisiae deletion strains, growth OD

Measured: normalized growth

C[C@@H]1CC[C@@]23CCC4(C)[C@@](C=CC5[C@@]6(C)CC[C@H](O)C(C)(C)C6CC[C@]54C)(OC2=O)C3[C@H]1C (some centres not stated)
inactive: locus YAL021C, strain ccr4, hits give low values 0.999 | locus YAL026C, strain drs2, hits give low values 1.01 | locus YAL030W, strain snc1, hits give low values 1 | locus YBL061C, strain skt5, hits give low values 1.06 | locus YBR009C, strain hhf1, hits give low values 1 | locus YBR021W, strain FUR4, hits give low values 0.999 | locus YBR023C, strain chs3, hits give low values 1.02 | locus YBR171W, strain sec66, hits give low values 1 | locus YBR229C, strain ROT2, hits give low values 1 | locus YBR231C, strain swc5, hits give low values 1.09 | locus YCL011C, strain gbp2, hits give low values 1 | locus YCL016C, strain dcc1, hits give low values 1.08 | locus YCL029C, strain bik1, hits give low values 1.02 | locus YCL061C, strain MRC1, hits give low values 0.991 | locus YCL069W, strain vba3, hits give low values 1.01 | locus YCR088W, strain abp1, hits give low values 1 | locus YDL005C, strain med2, hits give low values 1.01 | locus YDL035C, strain GPR1, hits give low values 1 | locus YDL040C, strain nat1, hits give low values 1.06 | locus YDL074C, strain BRE1, hits give low values 1.04 | locus YDL101C, strain DUN1, hits give low values 1.02 | locus YDL134C, strain PPH21, hits give low values 1.03 | locus YDL185W, strain tfp1, hits give low values 1.01 | locus YDL192W, strain arf1, hits give low values 1.05 | locus YDR001C, strain nth1, hits give low values 1.01 | locus YDR069C, strain doa4, hits give low values 0.985 | locus YDR101C, strain arx1, hits give low values 1.03 | locus YDR159W, strain sac3, hits give low values 1.1 | locus YDR162C, strain NBP2, hits give low values 1.04 | locus YDR195W, strain ref2 0.955 | locus YDR297W, strain sur2, hits give low values 1 | locus YDR318W, strain mcm21, hits give low values 1.01 | locus YDR334W, strain swr1, hits give low values 1 | locus YDR335W, strain msn5, hits give low values 1.01 | locus YDR388W, hits give low values 1.01 | locus YDR392W, strain spt3, hits give low values 1.02 | locus YDR502C, strain sam2, hits give low values 1 | locus YEL003W, strain gim4, hits give low values 0.99 | locus YEL037C, strain rad23, hits give low values 1.04 | locus YEL061C, strain CIN8 (second series), hits give low values 1 | locus YEL061C, strain CIN8, hits give low values 1.02 | locus YER015W, strain faa2, hits give low values 1 | locus YER110C, hits give low values 0.995 | locus YER111C, strain swi4, hits give low values 1.04 | locus YER155C, strain BEM2 (second series), hits give low values 0.967 | locus YER155C, strain BEM2, hits give low values 1.03 | locus YER167W, strain BCK2, hits give low values 1.01 | locus YFR010W, strain ubp6, hits give low values 1.02 | locus YGL078C, strain dbp3, hits give low values 1 | locus YGL086W, strain mad1, hits give low values 1.02 | locus YGL167C, strain pmr1, hits give low values 1.02 | locus YGL173C, strain kem1, hits give low values 0.991 | locus YGL227W, strain vid30, hits give low values 1 | locus YGL240W, strain doc1, hits give low values 0.99 | locus YGL248W, strain PDE1, hits give low values 1.03 | locus YGL253W, strain hxk2, hits give low values 1.03 | locus YGR078C, strain PAC10, hits give low values 1.03 | locus YGR135W, strain pre9, hits give low values 0.993 | locus YGR229C, strain SMI1, hits give low values 1.08 | locus YGR252W, strain gcn5, hits give low values 1.07 | locus YHR013C, strain ard1, hits give low values 1.06 | locus YHR027C, strain rpn1, hits give low values 1.01 | locus YHR030C, strain SLT2, hits give low values 1.03 and 1.01 | locus YHR079C, strain IRE1 (second series), hits give low values 0.998 | locus YHR079C, strain IRE1, hits give low values 0.999 | locus YHR129C, strain ARP1, hits give low values 1.03 | locus YHR142W, strain chs7, hits give low values 1.06 | locus YHR200W, strain rpn10, hits give low values 0.988 | locus YIL066C, strain RNR3, hits give low values 1.04 | locus YIL073C, strain SPO22, hits give low values 1.05 | locus YIL125W, strain kgd1, hits give low values 0.992 | locus YJL092W, strain hpr5, hits give low values 1.01 | locus YJL095W, strain BCK1 (second series), hits give low values 1.03 | locus YJL095W, strain BCK1, hits give low values 1.06 and 1.01 | locus YJL115W, strain asf1, hits give low values 1.03 | locus YJL129C, strain trk1, hits give low values 1.03 | locus YJL134W, strain LCB3, hits give low values 1.02 | locus YJL154C, strain vps35, hits give low values 1 | locus YJL164C, strain tpk1, hits give low values 1.01 | locus YJL166W, strain qcr8, hits give low values 1.01 | locus YJL187C, strain SWE1 (second series), hits give low values 1.01 | locus YJL187C, strain SWE1, hits give low values 0.996
active: locus YBR279W, strain paf1, hits give low values 1.09 [resistant] | locus YDR137W, strain rgp1, hits give low values 1.16 [resistant] | locus YER016W, strain bim1, hits give low values 1.17 [resistant] | locus YHR094C, strain hxt1, hits give low values 1.14 [resistant] | locus YIR030C, strain dcg1, hits give low values 1.18 [resistant]
